Measured values reported in PubChem BioAssay (NCATS).
For part of these data: Entries with a potency or affinity are not part of this list. Active and inactive are the calls of the source. No rule for the calls is given here.

What was measured:
[1] = Ebola virus entry assay, green fluorescence channel
[2] = Ebola virus entry assay, blue channel fluorescence
[3] = Ebola virus entry assay, ratio channel
[4] = Ebola virus entry assay, green channel fluorescence
[5] = Ebola virus entry assay, reporter ratio channel; Channel type: primary
[6] = Ebola virus entry assay, blue channel (ratio component)

Measured: efficacy
For efficacy in this document: 0% is about no effect.

O=C(O)CCNC(=O)c1ccccc1
inactive: [1] -15.3% | [2] | [3] | [4] | [5] | [6]

Cc1cc(C(C)(C)C)c(O)c(C(C)(C)C)c1
inactive: [1] -23% | [2] | [3] | [4] | [5] | [6]

CN1CCN(c2c(F)cc3c(=O)c(C(=O)O)cn(CCF)c3c2F)CC1
inactive: [1] -28.9% | [2] | [3] | [4] | [5] | [6]

CCOC(=O)C(=O)CCc1ccccc1
inactive: [1] -17.5% | [2] | [3] | [4] | [5] | [6]

C1CCN2C[C@@H]3C[C@@H](CN4CCCC[C@@H]34)[C@H]2C1
inactive: [1] 13.4% | [2] | [3] | [4] | [5] | [6]
